Where “and” joins values, the source holds several entries; their conditions need not be identical. Identical values can stand only once. This is part of a sample that, as a whole, favours compounds with a hit. Of some 79,000 tested, about 15% had one in any assay. Calls of active or inactive are those of the source. Cut-off read from the data, not from the text of the source: active = growth inhibition above about 70%; inactive = the rest.
Experiments:
[1] = NCI Yeast Anticancer Drug Screen. Data for the wt2 strain (AID 169);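 note: 0% = growth of vehicle-treated yeast cultures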; details: S. cerevisiae wt2 strain growth inhibition, hits give high values
In short: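 The panel's yeast strains carry defined changes in DNA repair or cell cycle genes. Each strain is grown with compound, and growth loss is scored relative to vehicle.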

[2] = NCI Yeast Anticancer Drug Screen. Data for the mlh1 strain (AID 171);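 note: 0% = growth of vehicle-treated control cultures of the same strain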; details: S. cerevisiae mlh1 strain growth inhibition, hits give high values
In short: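 Inhibition values reflect reduced yeast growth in the presence of compound, referenced to vehicle controls, using a strain chosen for its alteration in DNA repair or cell cycle control.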

[3] = NCI Yeast Anticancer Drug Screen. Data for the sgs1 strain (AID 173);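 note: 0% = growth of vehicle-only control cultures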; details: S. cerevisiae sgs1 mutant, hits give high values
In short: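 Vehicle-treated cultures served as reference for growth inhibition of a yeast strain altered in DNA damage repair or cell cycle control after compound exposure.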

[4] = NCI Yeast Anticancer Drug Screen. Data for the mlh1 rad18 strain (AID 175); details: S. cerevisiae mlh1 rad18 strain growth inhibition, hits give high values
In short: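 Inhibition values reflect reduced growth of mutant yeast versus vehicle-treated controls following compound exposure; the mutations affect DNA damage repair.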

[5] = NCI Yeast Anticancer Drug Screen. Data for the rad18 strain (AID 177); details: S. cerevisiae rad18 mutant growth inhibition, hits give high values
In short: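 Steps: expose repair-mutant yeast to compound; measure growth; express as inhibition relative to vehicle control.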

[6] = NCI Yeast Anticancer Drug Screen. Data for the rad52 strain (AID 147);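 note: 0% = growth of vehicle-treated control cultures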; details: S. cerevisiae rad52 mutant growth inhibition, hits give high values
In short: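 Inhibition of yeast growth, referenced to vehicle controls, was the measured output for a strain with defective DNA damage repair.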

[7] = NCI Yeast Anticancer Drug Screen. Data for the wt1 strain (AID 149);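 note: 0% = growth of vehicle-treated wt1 cultures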; details: S. cerevisiae wt1 strain (SPY 50644) growth inhibition, hits give high values
In short: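 Yeast wt1 strain exposed to compounds; growth inhibition measured relative to vehicle-treated controls.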

[8] = NCI Yeast Anticancer Drug Screen. Data for the rad50EPP+ strain (AID 151);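 note: 0% = growth of vehicle-treated control cultures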; details: S. cerevisiae rad50 mutant strain, hits give high values
In short: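 Genetically defined yeast (rad50EPP+, DNA damage repair alteration) is grown with compound, and inhibition of growth is expressed relative to vehicle-treated controls.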

[9] = NCI Yeast Anticancer Drug Screen. Data for the mgt1 strain (AID 153); details: S. cerevisiae mgt1 mutant growth inhibition, hits give high values
In short: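 In the mgt1 strain, test compounds were added and growth inhibition was determined relative to vehicle-treated controls.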

[10] = NCI Yeast Anticancer Drug Screen. Data for the rad50 strain (AID 155);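 note: 0% = growth of vehicle-only cultures of the same strain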; details: S. cerevisiae rad50 strain growth inhibition, hits give high values
In short: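 Yeast carrying a defined DNA repair defect were exposed to test compounds, and growth was compared with vehicle-treated controls to give percent inhibition.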

[11] = NCI Yeast Anticancer Drug Screen. Data for the mec2-1 strain (AID 157); details: S. cerevisiae mec2-1 strain, hits give high values
In short: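 Each compound was tested on mec2-1 yeast, a strain altered in DNA damage repair or cell cycle control. Growth inhibition is reported relative to vehicle.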

[12] = NCI Yeast Anticancer Drug Screen. Data for the rad14 strain (AID 159);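 note: 0% = growth of vehicle-treated control cultures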; details: S. cerevisiae rad14 strain growth inhibition, hits give high values
In short: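 Yeast cells carrying a defined DNA-repair defect were exposed to compounds, and growth inhibition was calculated relative to vehicle-treated control cultures.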

[13] = NCI Yeast Anticancer Drug Screen. Data for the sgs1 mgt1 strain (AID 161);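 note: 0% = growth of cultures given vehicle only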; details: S. cerevisiae sgs1 mgt1 strain, hits give high values
In short: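 Test agents were incubated with a DNA-repair-mutant yeast strain. Growth was then read and compared against vehicle-treated controls.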

[14] = NCI Yeast Anticancer Drug Screen. Data for the CLN2oe strain (AID 163);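 note: 0% = growth of vehicle-only control cultures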; details: S. cerevisiae CLN2oe strain, hits give high values
In short: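 First, the altered yeast strain was treated with each compound; second, its growth was measured; finally, inhibition was derived by comparison with vehicle controls.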

[15] = NCI Yeast Anticancer Drug Screen. Data for the cln2 rad14 strain (AID 165);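 note: 0% = growth equal to vehicle treated cultures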; details: S. cerevisiae cln2 rad14 strain, hits give high values
In short: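 Test compounds were added to cln2 rad14 yeast cultures; inhibition of growth was then determined by comparison with vehicle treatment.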

[16] = NCI Yeast Anticancer Drug Screen. Data for the bub3 strain (AID 167); details: S. cerevisiae bub3 mutant strain, hits give high values
In short: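 Compounds were applied to a genetically altered yeast strain carrying a cell-cycle control defect. Growth inhibition was scored against vehicle-treated controls.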

[17] = at 5.0 µM (retest, dose inferred, filed as 0.5)
[18] = at 50.0 µM (retest, dose inferred, filed as 5.0)

Measured: growth inhibition

Cc1ccc(Sc2ccccc2N)cc1
active: [1]; at 100.0 µM 98% | [2]; at 100.0 µM 98% | [3]; at 100.0 µM 98% | [4]; [18] 90% and 73% | [4]; at 50.0 µM 90.5% and 91% | [5]; at 100.0 µM 98%
inactive: [1]; at 1.2 µM -16% | [1]; at 3.7 µM -2% | [1]; at 11.0 µM -17% | [1]; at 33.0 µM 35% | [2]; at 1.2 µM 5% | [2]; at 3.7 µM -6% | [2]; at 11.0 µM 14% | [2]; at 33.0 µM 57% | [3]; at 1.2 µM 8% | [3]; at 3.7 µM -2% | [3]; at 11.0 µM -3% | [3]; at 33.0 µM 51% | [4]; [17] 32% and 37% | [5]; at 1.2 µM -16% | [5]; at 3.7 µM -13% | [5]; at 11.0 µM -21% | [5]; at 33.0 µM 12%

O=[N+]([O-])c1ccc2c(c1)/C(=N/N=C1c3ccccc3Cc3ccccc31)c1cc([N+](=O)[O-])cc([N+](=O)[O-])c1-2
inactive: [6]; at 1.2 µM 9% | [6]; at 3.7 µM 32% | [7]; at 1.2 µM -19% | [7]; at 3.7 µM 21% | [8]; at 1.2 µM -7% | [9]; at 1.2 µM 16% | [10]; at 1.2 µM -10% | [10]; at 3.7 µM 60% | [10]; [17] 9% | [11]; at 1.2 µM 16% | [11]; [17] 24% | [12]; at 1.2 µM 16% | [12]; at 3.7 µM 53% | [14]; at 1.2 µM 28% | [14]; at 3.7 µM 50% | [15]; [17] 25% | [16]; at 1.2 µM 4% | [16]; at 3.7 µM 57% | [16]; [17] 63% | [1]; at 1.2 µM 15% | [1]; at 3.7 µM 41% | [2]; at 1.2 µM 15% | [2]; at 3.7 µM 50% | [3]; at 1.2 µM 18% | [3]; at 3.7 µM 64% | [4]; [17] 27% | [5]; at 1.2 µM 50%
active: [6]; at 11.0 µM 91% | [6]; at 33.0 µM 98% | [6]; at 100.0 µM 96% | [7]; at 11.0 µM 99% | [7]; at 33.0 µM 99% | [7]; at 100.0 µM 97% | [8]; at 3.7 µM 86% | [8]; at 11.0 µM 99% | [8]; at 33.0 µM 97% | [8]; at 100.0 µM 94% | [9]; at 3.7 µM 74% | [9]; at 11.0 µM 99% | [9]; at 33.0 µM 98% | [9]; at 100.0 µM 93% | [10]; at 11.0 µM 96% | [10]; at 33.0 µM 98% | [10]; [18] 96% | [10]; at 50.0 µM 82.7% | [10]; at 100.0 µM 94% | [11]; at 3.7 µM 78% | [11]; at 11.0 µM 99% | [11]; at 33.0 µM 98% | [11]; [18] 96% | [11]; at 50.0 µM 81.5% | [11]; at 100.0 µM 95% | [12]; at 11.0 µM 98% | [12]; at 33.0 µM 99% | [12]; at 100.0 µM 95% | [13]; [17] 75% | [13]; [18] 98% | [13]; at 50.0 µM 89.2% | [14]; at 11.0 µM 99% | [14]; at 33.0 µM 99% | [14]; at 100.0 µM 95% | [15]; [18] 97% | [15]; at 50.0 µM 85.8% | [16]; at 11.0 µM 99% | [16]; at 33.0 µM 98% | [16]; [18] 98% | [16]; at 50.0 µM 85.9% | [16]; at 100.0 µM 91% | [1]; at 11.0 µM 98% | [1]; at 33.0 µM 98% | [1]; at 100.0 µM 94% | [2]; at 11.0 µM 99% | [2]; at 33.0 µM 98% | [2]; at 100.0 µM 93% | [3]; at 11.0 µM 99% | [3]; at 33.0 µM 99% | [3]; at 100.0 µM 95% | [4]; [18] 96% | [4]; at 50.0 µM 82.5% | [5]; at 3.7 µM 81% | [5]; at 11.0 µM 97% | [5]; at 33.0 µM 97% | [5]; at 100.0 µM 94%

From PubChem BioAssay (NCI)
